Hits are enriched below; roughly 3.5% of the tested compounds scored in any of these assays.
TEAD-YAP block: TEAD-YAP interaction inhibition | HEK-TIYL cells, TEAD-Gal4/YAP UAS-luciferase luminescence | inhibition, % at 9.12 µM | hit rate 1.4% among 640,000; in the data active = inhibition above about 32%
GPR151 activ: activators of human GPR151 | Q8TDV0 | PathHunter beta-arrestin GPR151 cells, luminescence | activation, % at 11.2 µM | hit rate 1% among 650,000 | AID 1508602; in the data active = activation above about 4.9%
MITF primary: inhibitors of human MITF | AlphaScreen MITF homodimerization, bead proximity signal | hit rate 0.91% among 650,000 | inhibition, % at 2.6 µM; in the data active = inhibition above about 50%
Target sequence (O75030 whole entry, looked up): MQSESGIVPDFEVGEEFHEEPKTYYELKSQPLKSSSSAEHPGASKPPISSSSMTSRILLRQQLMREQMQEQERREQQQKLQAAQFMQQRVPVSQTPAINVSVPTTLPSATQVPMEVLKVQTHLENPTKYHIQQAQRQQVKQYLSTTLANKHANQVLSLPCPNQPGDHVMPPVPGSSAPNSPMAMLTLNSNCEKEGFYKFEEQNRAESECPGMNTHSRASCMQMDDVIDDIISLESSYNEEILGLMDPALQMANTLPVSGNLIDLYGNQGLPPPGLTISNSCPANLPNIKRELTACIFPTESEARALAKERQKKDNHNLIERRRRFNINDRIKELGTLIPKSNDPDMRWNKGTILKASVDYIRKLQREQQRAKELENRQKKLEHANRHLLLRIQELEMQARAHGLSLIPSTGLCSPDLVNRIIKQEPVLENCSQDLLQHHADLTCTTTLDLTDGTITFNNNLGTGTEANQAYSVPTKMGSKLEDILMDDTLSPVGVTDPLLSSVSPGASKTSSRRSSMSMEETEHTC
FBW7 act: human FBW7 E3 ligase activation, primary screen; hit rate 0.13% among 650,000; normalized activity (activation), % at 26.1 µM; AlphaScreen FBW7–phospho-cyclin E peptide binding, activator screen; in the data active = normalized activity above about 1.9%;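 also: purified mutant Fbw7 with reduced substrate affinity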
Numbers stand for hits; i = inactive.

SMILES	TEAD-YAP block	GPR151 activ	MITF primary	FBW7 act
O=C(Cn1ccc(=NCc2ccccc2)cc1)c1cccc([N+](=O)[O-])c1	33	i	i	i
COc1ccccc1NC(=O)Cc1noc(CSc2nnc(-c3ccccc3)o2)n1	i	i	i	4.5
CCOc1ccc(S(=O)(=O)N2c3ccccc3CC2C)cc1 (configuration not stated)	52.4	i	i	i
CCOC(=O)CSc1nnc2n1CCN2c1ccccc1	i	i	i	i
Cc1cc(Cl)ccc1OCC(=O)NCC(=O)Nc1ccc(F)c(F)c1F	i	i	i	i
CN(C)S(=O)(=O)c1cccc(NC(=S)Nc2ccccc2C#N)c1	87	i	i	i
COc1ccc(/C=C2\Oc3cc(OC(C)=O)ccc3C2=O)cc1	51	i	i	i
COc1ccc2c(c1)C=C/C(=C\c1cccc[n+]1C)N2C	80.1	i	i	i
CCc1cc(OCCCNCCN2CCOCC2)ccc1Cl	i	i	i	i
Cc1c2oc3c(C)ccc(C(=O)C4CCCCO4)c3nc-2c(C(=O)C2CCCCO2)c(N)c1=O (configuration not stated)	96.0	i	i	i
COc1ccc(NS(=O)(=O)c2ccc3c(c2)OC(C)CN3C(C)=O)cc1OC (configuration not stated)	40	i	i	i
Cn1/c(=N/N=C/c2ccc(O)c(O)c2O)sc2ccccc21	i	i	i	i
CCC(=O)Nc1nc(C)c(-c2csc(Nc3ccc(NC(C)=O)cc3)n2)s1	43.8	i	i	i
CCOc1ccc2c(c1)-c1c(ssc1=Nc1ccc(C)cc1)C(C)(C)N2C	i	i	i	i
Cc1ccc2nc(NC(=O)c3cccc4ccccc34)sc2c1	37	i	i	i
CC1=C(C(=O)Nc2ccccc2)C(c2ccco2)C(C#N)=C(SCc2ccc(Cl)cc2)N1 (configuration not stated)	i	i	i	i
Oc1ccc(N=Cc2ccc[nH]2)cc1N=Cc1ccc[nH]1	i	i	87	i
Nc1c(C(=O)Nc2cccc3ccccc23)sc2nc3c(cc12)C(=O)CCC3	61	i	i	i
COc1cccc(-c2ccc(N3CCN(C)CC3)nc2)c1	i	i	i	i
CC(=O)c1cccc(-c2cccc(C(=O)NCc3cccc(C(F)(F)F)c3)c2)c1	i	i	i	i
Cc1cc(C)c(CN2CCN(C3CCN(C(C)C)CC3)C(CCO)C2)cc1C (configuration not stated)	i	i	i	i
Cc1cccc(NC(=S)N(Cc2ccccc2)Cc2cccs2)c1	i	i	i	i
O=[N+]([O-])c1cc(-c2ccc(/C=N\n3cnnc3)o2)ccc1O	i	i	58	i
CN(C)CCCNS(=O)(=O)Cc1ccc(Cl)cc1	i	i	i	i
CCOC(=O)c1ccc(N2C(=O)C(O)=C(C(C)=O)C2c2ccc(Br)cc2)cc1 (configuration not stated)	i	i	i	i
SMILES	TEAD-YAP block	GPR151 activ	MITF primary	FBW7 act
C/C(=N\Nc1ccc(C(F)(F)F)cn1)c1ccc(O)cc1	i	i	i	i
CCOC(=O)c1c(NC(=O)c2ccc(C)c([N+](=O)[O-])c2)sc(C(=O)Nc2ccc(C)c(Cl)c2)c1C	i	i	i	i
Cc1cc(Cl)ccc1N(CC(=O)Nc1ccc2ccccc2c1)S(C)(=O)=O	i	i	i	i
COc1ccccc1C(=O)Nc1ccnn1C1CCN(Cc2cccc(C(C)=O)c2)CC1	i	i	i	i
CC(=O)C(C(C)=O)C1=C(Cl)C(=O)C(=O)c2ccccc21	84	i	i	i
Cc1cc(/C=c2\sc3nc4ccccc4n3c2=O)c(C)n1-c1ccc(F)cc1	32	i	i	i
O=C1CCCN1CCCNc1nc(Nc2ccncc2)nc2c1ncn2-c1ccsc1	60	i	i	i
CC(C)CCN1C(=O)c2cccc3c(N)ccc(c23)C1=O	i	i	i	2.1
NC(=O)c1cc2ccccc2o/c1=N/NC(=S)Nc1ccccc1	i	i	i	i
Cc1cccc(NC(=O)c2cnc(N3CCN(c4ncccn4)CC3)c3ccccc23)n1	53.1	i	i	i
Cc1cc(OCC(=O)Nc2ccc(F)cc2)ccc1[N+](=O)[O-]	i	i	i	i

Screening results deposited in PubChem BioAssay by The Scripps Research Institute Molecular Screening Center.
